Results from PMC8159961, “Exploring protein hotspots by optimized fragment pharmacophores” (Nature Communications, 2021).
A number with no mark means an inactive call. How the calls were made is not given here.

Columns and labels:
Test in all cases: primary screen, binary call; higher = more effect of the substance
[1] = biological target: Factor Xa (bovine, UniProt P00743); parameters: screenings were carried out in duplicate in one independent experiment; conditions: 200 µM
Experimental: Protease inhibitory assays were performed in transparent microtiter plates in a final volume of 200 µL with the use of chromogenic substrates. The reaction rates in the absence and in the presence of the inhibitor were measured; screenings were carried out in duplicate in one independent experiment and Ki values were determined in triplicate in two independent experiments.

[2] = biological target: 5-HT6 receptor (human, UniProt P50406); parameters: hit call from the mean of at least two separate experiments; conditions: 10 µM
Chain of 5-HT6 receptor (P50406 whole entry, looked up): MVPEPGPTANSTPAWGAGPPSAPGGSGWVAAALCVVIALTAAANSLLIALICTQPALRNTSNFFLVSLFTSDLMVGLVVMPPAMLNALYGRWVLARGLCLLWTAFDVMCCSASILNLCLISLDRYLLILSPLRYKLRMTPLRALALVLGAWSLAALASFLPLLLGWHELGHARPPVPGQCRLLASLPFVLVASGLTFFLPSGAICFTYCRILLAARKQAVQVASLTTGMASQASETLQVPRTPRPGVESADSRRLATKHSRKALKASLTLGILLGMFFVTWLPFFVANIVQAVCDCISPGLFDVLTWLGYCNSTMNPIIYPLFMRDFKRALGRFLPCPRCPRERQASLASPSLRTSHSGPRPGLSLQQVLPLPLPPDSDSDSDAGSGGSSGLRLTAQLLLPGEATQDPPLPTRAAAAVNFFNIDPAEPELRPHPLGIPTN

[3] = biological target: 5-HT7b receptor (human, UniProt P34969); parameters: hit call from the mean of at least two separate experiments; conditions: 10 µM
Chain of 5-HT7b receptor (P34969 whole entry, looked up): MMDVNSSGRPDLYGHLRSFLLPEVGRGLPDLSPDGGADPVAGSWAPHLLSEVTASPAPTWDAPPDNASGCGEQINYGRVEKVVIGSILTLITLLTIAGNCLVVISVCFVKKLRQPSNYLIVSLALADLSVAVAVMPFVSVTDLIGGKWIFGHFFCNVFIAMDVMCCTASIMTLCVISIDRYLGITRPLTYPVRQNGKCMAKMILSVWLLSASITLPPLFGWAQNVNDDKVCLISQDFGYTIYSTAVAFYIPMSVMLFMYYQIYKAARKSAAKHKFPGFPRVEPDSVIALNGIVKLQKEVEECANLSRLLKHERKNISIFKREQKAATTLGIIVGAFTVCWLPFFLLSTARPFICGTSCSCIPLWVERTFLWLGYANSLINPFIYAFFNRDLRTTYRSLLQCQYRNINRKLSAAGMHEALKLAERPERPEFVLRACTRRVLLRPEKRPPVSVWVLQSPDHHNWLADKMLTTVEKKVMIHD

Chain of Factor Xa (P00743 41-180 limits assumed): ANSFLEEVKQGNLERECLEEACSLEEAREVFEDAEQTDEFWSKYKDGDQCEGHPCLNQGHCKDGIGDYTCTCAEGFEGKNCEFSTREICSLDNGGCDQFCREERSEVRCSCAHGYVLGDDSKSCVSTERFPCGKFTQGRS
Chain of Factor Xa (P00743 234-492 limits assumed): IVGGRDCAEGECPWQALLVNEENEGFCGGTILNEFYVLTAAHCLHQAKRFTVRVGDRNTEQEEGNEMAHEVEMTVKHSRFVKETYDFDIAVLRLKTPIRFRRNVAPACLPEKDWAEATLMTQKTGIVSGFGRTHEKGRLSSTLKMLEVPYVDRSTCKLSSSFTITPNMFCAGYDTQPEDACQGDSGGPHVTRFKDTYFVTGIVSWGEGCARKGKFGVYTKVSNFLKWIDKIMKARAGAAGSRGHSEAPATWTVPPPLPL

| Structure (SMILES) | Factor Xa [1] | 5-HT6 [2] | 5-HT7 [3] |
| --- | --- | --- | --- |
| Cc1cc(-c2ccccc2)n[nH]1 | 0 | 0 | 0 |
| O=C1CNCCN1c1ccccc1 | 0 | 0 | 0 |
| CCn1cnc2ccccc21 | 0 | 0 | 0 |
| Cc1ccc(C)n1Cc1ccccc1Cl | 0 | 0 | 0 |
| COc1ccc(C2=CCNCC2)cc1 | 0 | 0 | 0 |
| CCc1nccn1CC(=O)O | 0 | 0 | 0 |
| Fc1ccc2c(C3CCNCC3)c[nH]c2c1 | 0 | 1 (active) | 1 (active) |
| O=C(O)c1ccc(CN2CCOCC2)cc1 | 0 | 0 | 0 |
| c1ccc2sc(N3CCNCC3)nc2c1 | 0 | 0 | 0 |
| Nc1nnc(-c2cccs2)[nH]1 | 0 | 1 (active) | 0 |
| N#CCCN1CCc2ccccc21 | 0 | 0 | 0 |
| O=c1[nH]c2c(s1)CCC2 | 0 | 0 | 0 |
| Cc1ccc(CCNc2ccccc2)cn1 | 0 | 0 | 0 |
| Oc1nnc(-c2ccccc2)o1 | 0 | 0 | 0 |
| O=C(Nc1ccccc1)C1CC1 | 0 | 0 | 0 |
| O=C(c1ccncc1)N1CCNCC1 | 0 | 0 | 0 |
| COc1cccc(NC2=NCCCCC2)c1 | 0 | 0 | 0 |
| Oc1ccc(-n2cncn2)cc1 | 0 | 0 | 0 |
| CC(=O)c1ccc2c(c1)CCCN2 | 0 | 0 | 0 |
| N[C@H]1c2ccccc2C[C@H]1CO | 0 | 0 | 0 |
| CC(=O)c1ccc2c(c1)CNCC2 | 0 | 0 | 0 |
| Cn1c(N)nc2ccccc21 | 1 (active) | 0 | 0 |
| COc1ccccc1N1CCNCC1 | 0 | 1 (active) | 1 (active) |

| Structure (SMILES) | Factor Xa [1] | 5-HT6 [2] | 5-HT7 [3] |
| --- | --- | --- | --- |
| CCc1ccc(NC2=NCCCS2)cc1 | 0 | 0 | 0 |
| O=C(CN1CCNCC1)c1ccccc1 | 0 | 0 | 0 |
| Nc1ccc(SC(F)F)cc1 | 0 | 0 | 0 |
| Oc1ccccc1N1CCCCC1 | 1 (active) | 1 (active) | 0 |
| c1ccc(-c2ccncc2)cc1 | 0 | 0 | 0 |
| C1=C[C@H]2O[C@@H]1c1ccccc12 | 0 | 0 | 0 |
| FC1(F)CNCC(F)(F)O1 | 0 | 0 | 0 |
| CS(=O)(=O)Nc1ccc(C(=O)O)cc1 | 0 | 0 | 0 |
| O=C1CCCc2occc21 | 0 | 0 | 0 |
| Fc1ccc(CC2CCCNC2)cc1 (stereo not drawn) | 0 | 0 | 0 |
| O=C1CC(CSc2ccc(Cl)cc2)=NN1 | 0 | 0 | 0 |
| NC(c1ccccc1)c1ccccc1 | 0 | 0 | 0 |
| Oc1ccc(C2CCNCC2)cc1 | 0 | 0 | 0 |
| Cc1nccn1Cc1cccc(C#N)c1 | 0 | 0 | 0 |
| CN1CC(=O)NC1=O | 0 | 0 | 0 |
| Cc1cc(N)no1 | 0 | 0 | 0 |
| Cn1nc(C(F)(F)F)cc1O | 0 | 0 | 0 |
| CCN(CC)c1cccc(C)c1 | 0 | 0 | 0 |
| CC1(C)OC(=O)c2cc(Br)c(O)cc2O1 | 0 | 1 (active) | 0 |
| O=C1NC(=O)C2(CCc3ccccc32)N1 (stereo not drawn) | 0 | 0 | 0 |
| O=C(c1ccccc1F)N1CCNCC1 | 1 (active) | 0 | 0 |
| O=C(O)c1cnc(-c2ccccc2)s1 | 0 | 0 | 0 |
| CN(C)c1cc(CN)ccn1 | 0 | 0 | 0 |

| Structure (SMILES) | Factor Xa [1] | 5-HT6 [2] | 5-HT7 [3] |
| --- | --- | --- | --- |
| O=C(NC1CC1)c1ccccc1O | 0 | 0 | 0 |
| O=C1NC2(CCCC2)Nc2ccccc21 | 0 | 0 | 0 |
| O=C(O)C1CCN(c2ncccn2)CC1 | 0 | 0 | 0 |
| O=C1CCN(c2ccncc2)CC1 | 0 | 0 | 0 |
| CCCN1C(=O)CC(=O)NC1=S | 0 | 0 | 0 |
| Cc1ccc(-c2ccc(O)cc2)cc1 | 0 | 0 | 0 |
| COc1ccccc1CC1CCNCC1.Cl | 1 (active) | 1 (active) | 1 (active) |
| c1cnc2c(c1)NCCC2 | 0 | 0 | 0 |
| N#Cc1ccc(C(=O)N2CCOCC2)cc1 | 0 | 0 | 0 |
| NC1CCc2ccccc21 (stereo not drawn) | 0 | 0 | 0 |
| CC(=O)c1sc(-c2ccc(O)cc2)nc1C | 1 (active) | 1 (active) | 0 |
| NC(=O)N1CCC(C(=O)O)CC1 | 0 | 0 | 0 |
| c1ccc(Nc2nncs2)cc1 | 1 (active) | 0 | 0 |
| O=C(c1ccccc1)N1CCC(CO)CC1 | 0 | 0 | 0 |
| c1ccc2c(N3CCNCC3)ccnc2c1 | 0 | 1 (active) | 0 |
| Cc1cnc(C(F)(F)F)cn1 | 0 | 0 | 0 |
| O=C(O)CC1CCC(=O)N1 (stereo not drawn) | 0 | 0 | 0 |
| O=C1CCN(c2ccccn2)CC1 | 0 | 0 | 0 |
| Cc1cc(C)c2c(=O)[nH]n(C)c2n1 | 0 | 0 | 0 |
| CC1CCc2sc(C(=O)O)cc2C1 (stereo not drawn) | 0 | 0 | 0 |
| O=C(O)C1CCCN(C(=O)N2CCCC2)C1 (stereo not drawn) | 0 | 0 | 0 |
| O=C1CCC(=O)N(c2ccccc2)N1 | 0 | 0 | 0 |
| Cc1nc(-c2ccccc2)cs1 | 0 | 1 (active) | 0 |

| Structure (SMILES) | Factor Xa [1] | 5-HT6 [2] | 5-HT7 [3] |
| --- | --- | --- | --- |
| Nc1ccc(-c2ccccc2)cc1C(=O)O | 0 | 0 | 0 |
| CS(=O)(=O)c1ccc(OC(F)(F)F)cc1 | 0 | 0 | 0 |
| COc1ccccc1C1CCNCC1 | 0 | 1 (active) | 1 (active) |
| Cn1c(CO)nc2ccccc21 | 0 | 0 | 0 |
| Brc1ccc(-c2ccon2)cc1 | 0 | 0 | 0 |
| Oc1cnc(-c2ccccc2)nc1 | 0 | 0 | 0 |
| O=C1NC(=O)/C(=C\c2cccs2)N1 | 1 (active) | 0 | 0 |
| O=c1[nH]ncc2c1oc1ccccc12 | 0 | 0 | 0 |
| COc1ccc(CN2CCNCC2)cc1F | 0 | 0 | 0 |
| Clc1ccc2nnnn2n1 | 0 | 0 | 0 |
| O=c1ccc2c([nH]1)CCCC2 | 0 | 0 | 0 |
| CS(=O)(=O)c1ccc(N2CCNCC2)cc1 | 0 | 0 | 0 |
| CC1C(=O)NC(=O)N1c1ccc(Cl)cc1 (stereo not drawn) | 0 | 0 | 0 |
| O=C1CSC(Nc2ccc(F)cc2)=N1 | 0 | 0 | 0 |
| NCC1(c2ccccc2)CCOCC1 | 0 | 0 | 0 |
| O=C(O)c1cccc(Nc2ncccn2)c1 | 0 | 1 (active) | 0 |
| c1ccc2oc(C3CCCNC3)nc2c1 (stereo not drawn) | 0 | 0 | 0 |
| COC(=O)c1c(C)nc(C2CC2)[nH]c1=O | 0 | 0 | 0 |
| O=C(CN1CCCC1)c1ccccc1Cl | 0 | 0 | 0 |
| N#CC1CCS(=O)(=O)C1 (stereo not drawn) | 0 | 0 | 0 |
| CC(CN)N1CCc2sccc2C1 (stereo not drawn) | 0 | 0 | 0 |
| N#Cc1ccc2ncsc2c1 | 0 | 0 | 0 |
